Some test systems named below: DDR1; DDR2; DMPK; DYRK1A; DYRK1B; DYRK2; EGFR; EIF2AK1; EPHA1; EPHA2; EPHA3; EPHA4; EPHA5; EPHA6.
Holding throughout (settings): concentration: 1 μM,replicates: in singlicate; n = 1
Another experiment has as its system T1, DCAMKL2.
T1 construct: gene DCLK2

The subject of a further experiment is T2, DCAMKL3.
T2 construct: gene DCLK3

A further experiment relates to T3, DLK.
T3 construct: gene MAP3K12

The next experiment has as its system T4, DMPK2.
T4 construct: gene CDC42BPG

A further experiment relates to T5, DRAK1.
T5 construct: gene STK17A

In the next experiment the test system is T6, DRAK2.
T6 construct: gene STK17B
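Note: KINOMEscan kinase panel screen.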

As to `Cc1n[nH]c2ccc(-c3cc(OC[C@@H](N)Cc4ccccc4)cnc3-c3ccoc3)cc12.O=C(O)C(F)(F)F.O=C(O)C(F)(F)F` [GSK507358], the “%Inh” value is recorded as 0% in the experiment with DCAMKL2; 0% with DCAMKL3; 0% in the experiment with DDR1; 0% in the experiment on DDR2; 15% in the experiment on DLK; 50% with DMPK2. For the same compound, the “%Inh” value in the experiment with DMPK was found to be 92.8%; with DRAK1 it was 0%; in the experiment with DRAK2, 0%; in the experiment on DYRK1A, 29%; with DYRK1B, 49%; in the experiment with DYRK2 it was 40%. Besides, the “%Inh” value stood at 87% in the experiment with EGFR; 0% in the experiment with EIF2AK1; 5% with EPHA1; 0% in the experiment with EPHA2; 43% with EPHA3; 0% in the experiment with EPHA4. Besides, the “%Inh” value is listed as 0% with EPHA5 and 4% in the experiment on EPHA6.
For the compound `C=CC(=O)Nc1cc2c(Nc3ccc(F)c(Cl)c3)ncnc2cc1OCCCN1CCOCC1` [GW781483], the “%Inh” value worked out at 1% in the experiment with DCAMKL2; 10% with DCAMKL3; 71% with DDR1; 44% with DDR2; 0% with DLK; 6% in the experiment on DMPK2. Further, the “%Inh” value in the experiment with DMPK was determined as 20%; in the experiment on DRAK1, 2%; in the experiment with DRAK2 it was 5%; in the experiment on DYRK1A, 11%; with DYRK1B it was 23%; in the experiment with DYRK2, 17%. Moreover, the “%Inh” value is 11% in the experiment with EIF2AK1; 25% with EPHA1; 0% with EPHA2; 13% in the experiment on EPHA3; 5% in the experiment on EPHA4; 7% in the experiment on EPHA5.
Consider `NC(=O)c1cc(-c2ccccc2)cc2c(C3CCNCC3)c[nH]c12` [GSK301362], for which the “%Inh” value in the experiment on DCAMKL2 is reported as 2%; in the experiment on DCAMKL3 it was 53%; with DDR2, 0%; with DLK, 23%; in the experiment with DMPK2, 8%; with DMPK, 30%. The “%Inh” value is on record as 0% with DRAK1; 0% in the experiment on DRAK2; 28% with DYRK1A; 45% in the experiment with DYRK1B; 23% with DYRK2; 25% in the experiment with EGFR. Further, the “%Inh” value in the experiment on EIF2AK1 was 0%; with EPHA1, 18%; with EPHA2, 10%; in the experiment with EPHA3 it was 0%; with EPHA4 it was 6%; with EPHA5 it was 0%. The “%Inh” value in the experiment with EPHA6 was 3%.
Turning to `C[C@@H]1CCN(C(=O)CC#N)C[C@@H]1N(C)c1ncnc2[nH]ccc12`, the “%Inh” value in the experiment with DCAMKL2 came to 14%; in the experiment with DCAMKL3, 99.1%; in the experiment on DDR1, 0%; in the experiment with DDR2 it was 0%; with DLK, 0%; in the experiment with DMPK2, 0%. The “%Inh” value with DMPK is 24%; with DRAK1, 11%; in the experiment with DRAK2, 5%; in the experiment with DYRK1A it was 0%; in the experiment with DYRK1B, 0%; with DYRK2, 0%. The “%Inh” value is 6% with EIF2AK1; 6% in the experiment on EPHA1; 0% in the experiment on EPHA2; 0% in the experiment on EPHA3; 0% with EPHA4; 0% in the experiment with EPHA5. The “%Inh” value in the experiment with EPHA6 was determined as 0%.
As to `CCN(CC)CCCCNc1ncc2cc(-c3c(Cl)cccc3Cl)c(NC(=O)NC(C)(C)C)nc2n1`, the “%Inh” value with DCAMKL2 is reported as 0%; in the experiment with DCAMKL3, 14%; in the experiment with DDR1 it was 99.7%; in the experiment with DDR2 it was 100%; in the experiment on DLK, 86%; in the experiment with DMPK2, 0%. Further, the “%Inh” value in the experiment with DMPK is 4%; in the experiment with DRAK1, 0%; in the experiment with DRAK2 it was 5%; in the experiment with DYRK1A, 0%; with DYRK1B it was 1%; with DYRK2, 0%. The “%Inh” value with EIF2AK1 came out at 46%; with EPHA1, 99.6%; with EPHA2, 99.6%; with EPHA3 it was 99.4%; with EPHA4 it was 91.5%; in the experiment on EPHA5, 95.9%. For the same compound, in the experiment on EPHA6, the “%Inh” value is 95.6%.
On to `CCN(CC)CCOc1ccc(Nc2ncc3cc(-c4c(Cl)cccc4Cl)c(=O)n(C)c3n2)cc1` [SB-601273], for which the “%Inh” value is 41% with DCAMKL2; 0% in the experiment on DCAMKL3; 100% in the experiment on DDR1; 100% with DDR2; 96.4% in the experiment with DLK; 95.4% in the experiment with DMPK2. Besides, the “%Inh” value with DMPK came to 24%; with DRAK1, 43%; in the experiment with DRAK2, 21%; in the experiment on DYRK1A it was 0%; in the experiment on DYRK1B it was 14%; in the experiment on DYRK2, 11%. Also, the “%Inh” value in the experiment with EIF2AK1 was found to be 96.9%; in the experiment on EPHA1 it was 100%; in the experiment with EPHA2, 100%; with EPHA3, 96.6%; in the experiment on EPHA4 it was 100%; in the experiment with EPHA5 it was 99.8%. Moreover, in the experiment with EPHA6, the “%Inh” value came out at 97.9%.
Regarding `Cl.Cl.Nc1nc(-c2ccc3c(N)n[nH]c3c2)cc(N2CCCC(NC(=O)c3ccccc3)C2)n1` (stereo not shown) [GSK2286775], the “%Inh” value in the experiment on DCAMKL2 is given as 0%; in the experiment with DCAMKL3, 0%; with DDR1 it was 26%; in the experiment with DDR2, 0%; in the experiment with DLK, 1%; in the experiment on DMPK2, 1%. The “%Inh” value in the experiment on DMPK was 0%; in the experiment with DRAK1, 75%; with DRAK2, 0%; with DYRK1A, 9%; in the experiment on DYRK1B, 18%; with DYRK2 it was 80%. Also, the “%Inh” value is given as 28% in the experiment with EGFR; 0% in the experiment on EIF2AK1; 13% in the experiment with EPHA1; 0% in the experiment on EPHA2; 0% in the experiment with EPHA3; 15% with EPHA4. Besides, the figures for the “%Inh” value in the experiment with EPHA5 and in the experiment on EPHA6 were 0% and 6%, respectively.
Regarding `CCn1c(-c2nonc2N)nc2c(C#CC(C)(C)O)nc(OCCN)cc21.Cl.Cl` [GSK902056], the “%Inh” value in the experiment on DCAMKL2 came out at 0%; with DCAMKL3 it was 40%; with DDR2 it was 5%; in the experiment with DLK, 0%; in the experiment with DMPK2 it was 0%; with DMPK, 0%. The “%Inh” value in the experiment with DRAK1 is 0%; in the experiment on DRAK2 it was 0%; with DYRK1A, 25%; with DYRK1B, 4%; in the experiment on DYRK2, 0%; in the experiment on EGFR, 24%. In addition, the “%Inh” value is reported as 8% with EIF2AK1; 19% in the experiment with EPHA1; 19% with EPHA2; 21% with EPHA3; 15% in the experiment with EPHA4; 0% in the experiment with EPHA5. The “%Inh” value in the experiment with EPHA6 turned out to be 11%.
With `Cl.Oc1cc(-c2nc(-c3ccccc3)[nH]c2-c2ccncc2)ccc1Cl` [SB-386023], the “%Inh” value in the experiment with DCAMKL2 worked out at 0%; in the experiment on DCAMKL3, 0%; with DDR1 it was 92.7%; in the experiment on DDR2, 83%; in the experiment on DLK, 0%; in the experiment with DMPK2, 0%. Also, the “%Inh” value worked out at 0% in the experiment with DMPK; 0% in the experiment with DRAK1; 0% in the experiment on DRAK2; 0% with DYRK1A; 0% with DYRK1B; 5% in the experiment on DYRK2. The “%Inh” value is listed as 20% in the experiment with EGFR; 0% in the experiment on EIF2AK1; 59% in the experiment on EPHA1; 0% in the experiment on EPHA2; 5% in the experiment with EPHA3; 0% in the experiment on EPHA4. Moreover, the entries for the “%Inh” value with EPHA5 and in the experiment on EPHA6 were 23% and 36%, respectively.
On to `Cl.Cl.NC[C@H](CC1CCCCC1)NC(=O)c1cc(Br)c(-c2ccnc3[nH]ccc23)s1` [GSK1581427], for which the “%Inh” value in the experiment on DCAMKL2 came out at 14%; in the experiment with DCAMKL3, 0%; in the experiment with DDR1 it was 0%; with DDR2 it was 0%; in the experiment on DLK, 0%; in the experiment on DMPK2 it was 98.3%. For the same compound, the “%Inh” value with DMPK is listed as 91.7%; with DRAK1 it was 14%; in the experiment with DRAK2 it was 0%; in the experiment with DYRK1A it was 55%; with DYRK1B, 71%; with DYRK2, 67%. Also, the “%Inh” value in the experiment with EGFR amounted to 23%; with EIF2AK1, 0%; in the experiment on EPHA1 it was 42%; in the experiment with EPHA2, 12%; in the experiment on EPHA3 it was 0%; in the experiment with EPHA4, 13%. Besides, the “%Inh” value with EPHA5 worked out at 0%; with EPHA6, 25%.
